# From ChEMBL document CHEMBL1157539, “Thousands of chemical starting points for antimalarial lead identification” (Nature, 2010)
# System: Plasmodium falciparum
# Assay: GSK_TCMDC: Inhibition of Plasmodium falciparum 3D7 in whole red blood cells, using parasite LDH activity as an index of growth. Test compounds present at 2uM
# Type: functional
row,Structure (SMILES),Inhibition
1,COCCN1CCC(N(Cc2ccc(-c3ccc(C(F)(F)F)cc3)cc2)C(=O)Cn2c(CCc3cccc(F)c3F)cc(=O)c3c2CCC3)CC1.O=C(O)C(O)C(O)C(=O)O,85%
2,CC1(C)NC(N)=NC(=N)N1OCc1cc(Cl)c(Cl)cc1CON1C(=N)N=C(N)NC1(C)C,98%
3,CCc1c(CCNCCCC(C)CCNCCc2ccc(OC)c(OC)c2CC)ccc(OC)c1OC.Cl (configuration not stated),100%
4,O=[N+]([O-])c1ccc(C(O)P(=O)(c2ccccc2)c2ccccc2)cc1 (configuration not stated),98%
5,O=C(Nc1cccc(CN2CCCN(CCc3ccccc3)CC2)c1)c1ccc(Cl)c(Cl)c1.O=C(O)C(F)(F)F,86%
6,CCN(CC)CCN(Cc1ccc(-c2ccc(C(F)(F)F)cc2)cc1)C(=O)Cn1c(CCc2cccc(F)c2F)nc(=O)c2ccc(C(F)(F)F)cc21.O=C(O)C(O)C(O)C(=O)O,99%
7,CCC(C)CN1CCN(c2ccc(NC(=O)c3cccs3)cc2)CC1C.O=C(O)C(F)(F)F (configuration not stated),94%
8,Cc1c(Br)cc2nc(-c3ccc(C(=O)NC4CCN(Cc5ccccc5)CC4)cc3)[nH]c2c1C,100%
9,Cc1noc(C)c1-c1ccc2c(Nc3cccc4c3-c3ccccc3C4=O)c(C(=O)NCc3ccccc3I)cnc2c1,99%
10,O=C(NCCNc1nc(NCCNC(=O)Nc2ccccc2)c2ccc(=O)n(-c3c(F)cccc3F)c2n1)Nc1ccccc1,94%
11,O=C(CN1CCN(C(C(=O)Nc2cc(C(F)(F)F)ccc2Cl)c2ccccc2)CC1)NC1CC1 (configuration not stated),95%
12,CCC(c1ccccc1)c1nn2c(-c3cccs3)nnc2s1 (configuration not stated),97%
